# In all, about 160,000 compounds went through this assay and about 45 (0.03%) were called active. The sample holds actives, similar compounds and a random draw of the others, so the mix is not that of the screen. Rule as the data show it: active = inhibition mostly above about 34% (no sharp cut-off); inconclusive = no clear call, values can overlap the other calls; inactive = mostly below about 22%.
# Molecular target: dTDP-4-dehydrorhamnose reductase (Mycobacterium tuberculosis (strain ATCC 25618 / H37Rv)) + dTDP-4-dehydrorhamnose 3,5-epimerase (Mycobacterium tuberculosis (strain ATCC 25618 / H37Rv)) (UniProt P9WH09+P9WH11)
# Assay: M. tuberculosis RmlC/RmlD coupled enzyme inhibitors, primary screen, biochemical, compound mixtures, 384-well, from 1536-well plates (AID 1533)
# Conditions: RmlC+RmlD coupled enzyme assay, percent inhibition, primary screen in compound mixtures, stronger effect = higher value
# dTDP-4-dehydrorhamnose reductase (Mycobacterium tuberculosis (strain ATCC 25618 / H37Rv)) + dTDP-4-dehydrorhamnose 3,5-epimerase (Mycobacterium tuberculosis (strain ATCC 25618 / H37Rv)), sequence (P9WH09 whole entry, looked up): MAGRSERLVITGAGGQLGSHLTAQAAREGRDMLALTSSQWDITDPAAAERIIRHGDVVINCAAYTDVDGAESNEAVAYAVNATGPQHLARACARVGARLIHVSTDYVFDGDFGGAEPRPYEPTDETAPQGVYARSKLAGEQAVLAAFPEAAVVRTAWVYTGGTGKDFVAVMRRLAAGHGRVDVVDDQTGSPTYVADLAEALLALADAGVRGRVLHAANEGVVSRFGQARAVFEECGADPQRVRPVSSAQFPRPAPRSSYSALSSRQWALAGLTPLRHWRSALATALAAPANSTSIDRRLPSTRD
# dTDP-4-dehydrorhamnose reductase (Mycobacterium tuberculosis (strain ATCC 25618 / H37Rv)) + dTDP-4-dehydrorhamnose 3,5-epimerase (Mycobacterium tuberculosis (strain ATCC 25618 / H37Rv)), sequence (P9WH11 whole entry, looked up): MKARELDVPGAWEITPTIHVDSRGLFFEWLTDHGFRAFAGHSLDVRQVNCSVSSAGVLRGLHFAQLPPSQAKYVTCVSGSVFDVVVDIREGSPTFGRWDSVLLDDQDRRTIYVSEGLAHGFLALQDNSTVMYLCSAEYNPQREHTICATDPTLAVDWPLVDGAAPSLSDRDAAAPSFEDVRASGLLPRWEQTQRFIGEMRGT
Structure (SMILES),inhibition (at 3.6 µM),"inhibition (measured here: mean retest inhibition, at 5.5 µM) [%]"
COc1ccc(CCN2C(=O)N(c3ccc(OC)cc3)C(=O)C2CC(=O)Nc2ccc(OC)cc2)cc1 (stereo not drawn),-9.07% (inactive),–
CC(C)N(C(=O)CSc1nc(COc2ccccc2)nc2ccccc12)C(C)C,-5.31% (inactive),–
OCC(O)CN(c1ccccc1)c1ccccc1 (stereo not drawn),15.9% (inactive),–
CCCCc1nnc(NC(=O)CSc2nc(N)cc(=O)[nH]2)s1,-1.44% (inactive),–
Cc1ccc(NC(=O)NC2CCCCC2)cc1S(=O)(=O)N1CCOCC1,-9.91% (inactive),–
Cc1c(Cc2ccccc2)c(=O)oc2cc(OCC(N)=O)ccc12,-14.1% (inactive),–
CN(CC(=O)Nc1ccccc1F)CC(=O)Nc1ccccc1Br,27.7% (inactive),–
Cn1cc(S(=O)(=O)NC(c2ccccc2)c2ccccc2)c(=O)n(C)c1=O,-1% (inactive),–
COc1ccc(C)cc1NC(=O)c1ccc(-c2ccc(C(C)=O)cc2)o1,6.7% (inactive),–
O=C(c1ccc(=O)oc1)N1CCC(C(O)(c2ccccc2)c2ccccc2)CC1,7.4% (inactive),–
Oc1cccc2ccc(/C=C/c3ccc(Br)s3)nc12,-11.7% (inactive),–
Cc1ccccc1Nc1nc(N)nc(CSc2nnc3ccccn23)n1,4.62% (inactive),–
CC(C)c1nc(SCC(=O)NC(=O)NC(C)(C)C)n[nH]1,-8.54% (inactive),–
CCOC(=O)c1ccccc1NC(=S)N1CCC(C(N)=O)CC1,-16.5% (inactive),–
Cc1ccc(-c2nn(-c3cccc(F)c3)cc2CNCCc2ccncc2)o1,-11.7% (inactive),–
Cn1c(SCC(=O)c2ccc(F)cc2)nnc1-c1ccccn1,-3.85% (inactive),–
CCCc1nc2oc3c(=O)[nH]cnc3c2c2c1COC(C)(C)C2,-9.43% (inactive),–
O=C1C2C3C=CC(C3)C2C(=O)N1c1ccc(S(=O)(=O)Nc2nccs2)cc1 (stereo not drawn),-2.55% (inactive),–
CN1CCN(c2ncc3c(n2)CC(c2ccccc2F)CC3=O)CC1 (stereo not drawn),2.14% (inactive),–
COC(=O)c1sc(SC)c(S(=O)(=O)C(C)C)c1N/N=C(\C#N)S(=O)(=O)c1ccccn1,26.5% (inactive),–
c1csc(-c2nnc(COc3ncnc4sccc34)o2)c1,-7.72% (inactive),–

Structure (SMILES),inhibition (at 3.6 µM),"inhibition (measured here: mean retest inhibition, at 5.5 µM) [%]"
O=C(Nc1ccccc1F)c1ccc(Cn2cc(Br)cn2)cc1,-3.16% (inactive),–
COc1ccc(OCC(O)CNCCNc2nccc(C(F)(F)F)n2)cc1 (stereo not drawn),42.7% (inactive),10.5
O=C(Nc1nc2ccc([N+](=O)[O-])cc2s1)c1ccncc1,8.08% (inactive),–
CCOc1ccc(NC(=S)N2CCCCCC2)cc1,-16.4% (inactive),–
COC(=O)CC1=NN(c2ccccc2)C(=O)C1,-13% (inactive),–
C/C(=C\c1ccco1)CN1CCC(N2CCC(C(=O)N3CCOCC3)CC2)CC1,3.12% (inactive),–
CN(c1ccc(OCC(=O)NC2=NCCS2)cc1)S(=O)(=O)c1ccc(F)cc1,9.17% (inactive),–
O=C(C[n+]1ccc2c(c1)nnn2-c1ccccc1)c1ccc(Cl)cc1,-3.04% (inactive),–
CN(C)CCOc1cccc(Br)c1,11.8% (inactive),–
Cn1c(SCC(=O)Nc2ccc(Cl)cc2)nc(O)cc1=O,3.67% (inactive),–
CCCCSc1nnc2c(n1)OC=Nc1ccccc1-2,11.2% (inactive),–
CCOC(=O)C1CCN(C(=O)Nc2cccc(OC)c2)CC1,1.02% (inactive),–
Oc1oc(-c2ccccc2Br)nc1/C=N/c1ccccn1,2.05% (inactive),–
CCn1c2ccccc2c2cc(NC(=O)Nc3ccc([N+](=O)[O-])cc3C)ccc21,14.1% (inactive),–
NS(=O)(=O)c1ccc(NC(=S)NC(=O)c2cccc(Br)c2)cc1,4.21% (inactive),–
Cc1c(-c2cccc(Cl)c2)nc2ccccc2c1C(=O)OCC(=O)N(C)C1CCS(=O)(=O)C1 (stereo not drawn),5.87% (inactive),–
CC(=O)N1N=C(c2ccncc2)OC1(Cc1ccccc1)Cc1ccccc1,9.53% (inactive),–
Clc1ccc2nc(-c3ccccc3)nc(C(Cl)Cl)c2c1,0.32% (inactive),–
CCn1c(SCC(=O)Nc2sc(C)c(C)c2C#N)nnc1C1CC1,-13.3% (inactive),–
CCCNc1c(N)c(=O)c1=O,-3% (inactive),–
C=CCN1C(=O)C(O)(CC(=O)c2ccccn2)c2ccccc21 (stereo not drawn),-20.3% (inactive),–

Structure (SMILES),inhibition (at 3.6 µM),"inhibition (measured here: mean retest inhibition, at 5.5 µM) [%]"
CN1CCN(CCNC(=O)Nc2ccc([N+](=O)[O-])cc2)CC1,5.16% (inactive),–
CCC(O)C1CCN(Cc2cn(-c3ccc(OC)cc3)nc2-c2cccc(F)c2)CC1 (stereo not drawn),-7.8% (inactive),–
CN1CCN(C2=NCCO2)CC1,-5.76% (inactive),–
Cn1nccc1NC(=O)Nc1ccc(OC(F)(F)F)cc1,-2.41% (inactive),–
COc1ccc(OC)c(-n2c(=S)[nH]c3cc(C(=O)N4CCCCC4)ccc3c2=O)c1,4.34% (inactive),–
COc1ccc(CNC(=O)COC(=O)/C=C/c2ccc(S(=O)(=O)N3CCOCC3)cc2)cc1,-2.01% (inactive),–
O=C(Nc1ccccc1)Nc1ccc(C(F)(F)F)cn1,-12.1% (inactive),–
O=C(C[n+]1cc(-c2ccc(Cl)c(Cl)c2)n2c1CCC2)c1cccs1,2.29% (inactive),–
OC(c1ccccc1)C(CN1CCOCC1)c1ccccc1 (stereo not drawn),7.15% (inactive),–
O=S(=O)(c1ccccc1)N1CN(Cc2ccc(F)cc2)c2nc3ccccc3nc21,-11.9% (inactive),–
Cc1nc2ccccn2c1C(=O)NN=C1CCN(C)CC1,-1.88% (inactive),–
O=C(NCc1ccncc1)NC12CC3CC(CC(C3)C1)C2,4.57% (inactive),–
CC(C)c1c(O)nc(SCCOc2ccc(Cl)cc2)[nH]c1=O,7.19% (inactive),–
COc1ccc(N(Cc2ccccc2)S(=O)(=O)c2cccc(C(=O)O)c2)cc1,1.87% (inactive),–
O=c1[nH]nc(SCCS(=O)(=O)c2ccc(F)cc2)n1-c1ccccc1C(F)(F)F,-9.62% (inactive),–
CCOC(=O)c1ccc(S(=O)(=O)N(CCO)Cc2cc3cc(OC)c(OC)cc3[nH]c2=O)cc1,-8.54% (inactive),–
Fc1cccc2ncnc(OCc3ccccc3)c12,3.36% (inactive),–
CCOc1ccc2nc(NCCNC(=O)C(C)(C)C)c(C)cc2c1,-1% (inactive),–
CCOC(=O)COc1nc(C)cc(C(F)(F)F)c1C#N,2.06% (inactive),–
O=C(COC(=O)c1ccc(Cl)nc1)NCc1cccs1,-9.13% (inactive),–
